A short description of this test: P-glycoprotein substrates identified in KB-8-5-11 adenocarcinoma cell line, qHTS therapeutic library screen (AID 1346987). Further: nearly all actives have a fitted effect of over 65% in size. The gist of the method:
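P-gp-mediated resistance screen: KB-8-5-11 cells treated 72 h with compounds in dose-response. CellTiter-Glo viability.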
In general terms: In qHTS, concentration-response curves come from the screen itself.

Records with an inconclusive call do not appear. Where a call stands in place of a potency, no number is given. The source made the active and inactive calls. The call rests on the fitted dose curve; in most records, active means well fitted inhibition curve with a large enough effect; inconclusive means small, poorly fitted or top-dose-only effect; inactive means flat fitted curve, though single readings scatter.

Take `O=S(=O)(Nc1ccc(C(O)(C(F)(F)F)C(F)(F)F)cc1)c1cccs1`: the Potency entry is “inactive”. For the compound `C=CC(C)(CC/C=C(\C)CC/C=C(\C)CC(O)/C=C(\C)C(=O)O)O[C@@H]1O[C@H](CO)[C@@H](O)[C@H](O)[C@H]1O[C@@H]1O[C@H](CO)[C@@H](O)[C@H](O)[C@H]1O` (stereo partly drawn), the Potency entry is “inactive”.

As to `COc1ccccc1CC(C(=O)O)N(C)C(=O)c1ccccc1` (stereo not drawn), the Potency entry was “inactive”.
